Experimental data from PubChem BioAssay AID652031 (The Scripps Research Institute Molecular Screening Center, 2013).
The whole screen tested about 16,000 compounds, of which about 70 (0.4%) were called active. Rule as the data show it: active = inhibition above about 50%; inactive = the rest. The list comes from a sample in which actives are over-represented; it also holds similar structures and randomly drawn compounds.

Each compound was assayed against Kappa-type opioid receptor (Homo sapiens) (UniProt P41145) (assay: antagonists of human kappa opioid receptor OPRK1, Maybridge library (AID 652031)). Conditions: OPRK1 cells, antagonist mode, fluorescence readout; at 9 µM; hits give high values.
Sequence of Kappa-type opioid receptor (Homo sapiens) (P41145 whole entry, looked up): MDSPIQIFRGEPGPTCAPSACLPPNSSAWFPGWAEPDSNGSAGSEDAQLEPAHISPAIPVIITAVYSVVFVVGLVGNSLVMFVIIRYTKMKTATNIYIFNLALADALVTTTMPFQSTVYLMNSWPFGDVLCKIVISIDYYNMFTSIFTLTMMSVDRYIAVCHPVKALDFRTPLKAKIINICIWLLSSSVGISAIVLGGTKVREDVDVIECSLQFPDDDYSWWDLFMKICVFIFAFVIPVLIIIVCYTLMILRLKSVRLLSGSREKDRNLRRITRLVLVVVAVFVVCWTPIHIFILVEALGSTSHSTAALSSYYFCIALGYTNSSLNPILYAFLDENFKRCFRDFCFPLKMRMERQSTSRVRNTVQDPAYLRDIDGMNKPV
With `CCOC(=O)/C(C#N)=C/NNc1c(C)csc1C(=O)OC` the inhibition was 8.8% (inactive).
With `N#CCc1ccc(NC(=O)c2ccccc2C(=O)Nc2ccc(CC#N)cc2)cc1` the inhibition was 20.8% (inactive).
With `O=[N+]([O-])c1ccc(N2CCSCC2)cc1O` the inhibition was 3.6% (inactive).
In the case of `Cc1ccc(S(=O)(=O)NNC(=S)NC(C)(C)C)cc1`, the inhibition is reported as -0.7% (inactive).
With `FC(F)(F)c1ccc(-n2cn[nH]c2=S)cc1` the inhibition was -0.4% (inactive).
With `CCOC(=O)Cn1sc2nc(C)cc(C)c2c1=O` the inhibition was -8.2% (inactive).
With `O=C(NCc1ccc2c(c1)OCO2)c1sccc1Br` the inhibition was -14.9% (inactive).
With `O=C(CN1CCOCC1)NNC(=O)c1cccs1` the inhibition was 9.5% (inactive).
In the case of `Oc1ccc(-n2cncn2)cc1`, the inhibition is reported as -0.4% (inactive).
In the case of `N#Cc1ccc(Oc2ccc(Cl)cc2)c([N+](=O)[O-])c1`, the inhibition is reported as 5.4% (inactive).
`CCOC(=O)NC(=O)/C(=C/NC(C)C)C(=O)OCC` was tested, and the inhibition was 5.6% (inactive).
In the case of `N#Cc1cn(-c2cccc(C(F)(F)F)c2)c(=O)n(Cc2ccc(Cl)cc2)c1=O`, the inhibition is reported as -10.4% (inactive).
`Cc1cc(C(=O)NNC(=O)c2cc(C)n(C(C)(C)C)n2)no1` was tested, and the inhibition was 8.1% (inactive).
In the case of `O=[N+]([O-])c1ccc(CSc2nc3cc(Cl)c(F)cc3[nH]2)cc1`, the inhibition is reported as -10.8% (inactive).
For `COC(=O)c1ccc(S(=O)(=O)N2CCN(c3ccc([N+](=O)[O-])cn3)CC2)n1C`, the inhibition was -6.6% (inactive).
In the case of `COc1cccc(C(=O)c2sc3nsc(SCc4ccc(F)cc4)c3c2N)c1`, the inhibition is reported as 81.9% (active).
With `O=S(=O)(Cc1cccc(C(F)(F)F)c1)NCc1ccc2c(c1)OCO2` the inhibition was 9.5% (inactive).
With `O=[N+]([O-])c1ccc(CSc2nnc(-c3ccncc3)o2)cc1` the inhibition was -7.8% (inactive).
For `O=S(=O)(c1ccc(Cl)s1)N1CCN(c2ccccc2)CC1`, the inhibition was -14.3% (inactive).
With `COC(=O)c1cc(C(N)=O)c(SC)s1` the inhibition was 8.2% (inactive).
In the case of `O=C(Nc1ccc(F)cc1OC(F)(F)F)N1CCC(O)CC1`, the inhibition is reported as -18% (inactive).
With `CSc1sc(C(=O)Nc2cccc(Cl)c2)c(-c2cccs2)c1C#N` the inhibition was 5.9% (inactive).
With `CCOC(=O)COc1cccc2c(C)cc(=O)oc12` the inhibition was -1.5% (inactive).
`CN(C)c1cc(-c2cc(Cl)sc2Cl)oc(=O)c1Cl` was tested, and the inhibition was -5% (inactive).
With `O=C(NCc1ccc(F)cc1F)c1cc(C(F)(F)F)cc(C(F)(F)F)c1` the inhibition was 2.1% (inactive).
With `Oc1ccccc1C=NCCCN=Cc1ccccc1O` the inhibition was -15.8% (inactive).
With `COC(=O)c1ccccc1NC(=S)NNC(=O)c1ccc([N+](=O)[O-])cc1` the inhibition was 7.8% (inactive).
For `Nc1ccccc1SC(C[N+](=O)[O-])c1ccccc1` (stereo unspecified), the inhibition was 10.6% (inactive).
`COC(=O)C1=C(NNc2ncc(Cl)cc2C(F)(F)F)CSC1` was tested, and the inhibition was -2.3% (inactive).
In the case of `S=C(NNC(=S)NC1CC2C=CC1C2)NC1CC2C=CC1C2` (stereo unspecified), the inhibition is reported as -4.1% (inactive).
With `CCOC(=O)c1cc(C)n(-c2cccc([N+](=O)[O-])c2)c1-c1ccccc1` the inhibition was -0.8% (inactive).
With `CC(=O)c1cc([N+](=O)[O-])c(NC2CCCCC2)s1` the inhibition was -27.9% (inactive).
For `COC(=O)c1cnc(N2CCCN(C(=O)C3COc4ccccc4O3)CC2)nc1C(F)(F)F` (stereo unspecified), the inhibition was -8.4% (inactive).
For `Cc1cc(/C(N)=N/OC(=O)c2cccs2)c(-c2ccccc2)o1`, the inhibition was -13% (inactive).
In the case of `c1ccc(-n2cccc2)c(N2CCCCC2)c1`, the inhibition is reported as -9.4% (inactive).
With `O=C1C(Cl)=C(Oc2cc(Cl)c(Cl)cc2Cl)C(=O)c2ccccc21` the inhibition was 21.4% (inactive).
With `Clc1cncc(Cl)c1N/N=C/C1CC2C=CC1C2` (stereo unspecified) the inhibition was 1.3% (inactive).
With `CCOC(=O)c1nnc2c(Br)c(C)nn2c1C` the inhibition was 3.1% (inactive).
With `Cn1cnc(S(=O)(=O)Nc2ccc3[nH]ccc3c2)c1` the inhibition was -0.5% (inactive).
In the case of `N/C(=N\OC(=O)CCn1cccc(C(F)(F)F)c1=O)c1ccc(OC(F)(F)F)cc1`, the inhibition is reported as 3.1% (inactive).
In the case of `Cc1nc2sc(-c3ccccc3)cc2c(=O)o1`, the inhibition is reported as -0.4% (inactive).
In the case of `C=CCn1c(SCC(=O)Nc2nnc(-c3cccs3)s2)nnc1-c1ccco1`, the inhibition is reported as 8.8% (inactive).
In the case of `N#C/C(=C\c1cccn1S(=O)(=O)c1ccccc1)C(=O)c1ccccc1`, the inhibition is reported as 7.4% (inactive).
For `CN(C)C(=S)Nc1ccc(Br)cc1Cl`, the inhibition was 12.1% (inactive).
With `Cc1noc(C)c1C(=O)N1CCOCC1` the inhibition was 0.6% (inactive).
With `N#CCCSc1sc(=S)sc1SCCC#N` the inhibition was -2.5% (inactive).
For `OC(CNCCNc1nccc(C(F)(F)F)n1)COc1ccc(Cl)c(Cl)c1` (stereo unspecified), the inhibition was -9.3% (inactive).
With `O=C(Nc1ccccc1C(F)(F)F)N1CCCC1c1cccnc1` (stereo unspecified) the inhibition was -12.3% (inactive).
`O=C(Nc1ccccc1N1CCOCC1)C1CCN(c2nccc(C(F)(F)F)n2)CC1` was tested, and the inhibition was 9.4% (inactive).
For `CC(C)CCOS(=O)(=O)c1ccc2c(c1)Cc1cc(S(=O)(=O)OCCC(C)C)ccc1-2`, the inhibition was -2.5% (inactive).
In the case of `COC(=O)c1ccccc1NC(=O)c1ccc(Oc2cc(Cl)cc(Cl)c2)o1`, the inhibition is reported as -7% (inactive).
For `Cc1nn(S(=O)(=O)c2ccc(Cl)cc2)cc1-c1ccccc1`, the inhibition was 0.1% (inactive).
For `COC(=O)c1cccc(CSc2ncccc2C(=O)O)c1`, the inhibition was 15.2% (inactive).
For `Cc1nc(C(F)(F)F)ccc1C(=O)NCCNc1ncccc1C(F)(F)F`, the inhibition was -36.9% (inactive).
In the case of `Cc1nnsc1C(=O)NN(C)c1ccc([N+](=O)[O-])cn1`, the inhibition is reported as 14.8% (inactive).
`CC(C)(C)c1cc(NC(=O)/C(C#N)=C/c2cccc(Cl)c2Cl)c(C(N)=O)s1` was tested, and the inhibition was -7.1% (inactive).
In the case of `N#Cc1c(-c2ccccc2)c(-c2ccccc2)n[nH]c1=O`, the inhibition is reported as 20% (inactive).
`FC(F)(F)c1ccc(/C=N/Nc2nccc(C(F)(F)F)n2)cc1` was tested, and the inhibition was 6.7% (inactive).
In the case of `N#Cc1c(C2CCCCC2)[nH]c(=S)[nH]c1=O`, the inhibition is reported as -2.7% (inactive).
With `Cc1ccc([N+](=O)[O-])c(C(=O)NCC(=O)O)c1` the inhibition was -15.5% (inactive).
For `CCOC(=O)/C(C#N)=C/c1ccc(-c2nccs2)cc1C(C)(C)C`, the inhibition was -2.8% (inactive).
In the case of `Cn1c(=O)c2c(ncn2Cc2nnc(-c3ccccc3)o2)n(C)c1=O`, the inhibition is reported as -5.9% (inactive).
For `Cc1ccc(S(=O)(=O)NNC(=O)CCc2nc(-c3ccc(Cl)cc3)no2)cc1`, the inhibition was -5.8% (inactive).
`O=c1c2c(nc3nc[nH]n13)CCC2` was tested, and the inhibition was -20.2% (inactive).
`Cc1nc(C(F)(F)F)ccc1NC(=O)/C=C\C(=O)O` was tested, and the inhibition was -4.6% (inactive).
In the case of `Cc1ccc(S(=O)(=O)NC(=O)NNc2ncnc3scc(-c4ccccc4)c23)cc1`, the inhibition is reported as -34.5% (inactive).
